Most compounds without a hit are left out; they make up all but 2.1% or so of the library.
Rin1-Abl PPI inh: blocks binding of human Rin1 to Abl; P00519+Q13671; TR-FRET Rin1/Abl binding, biochemical; inhibition, % at 7.35 µM; 360,000 tested, 0.4% active; in the data active = inhibition above about 5%, passing the limit was not always enough
Target sequence (P00519 whole entry, looked up): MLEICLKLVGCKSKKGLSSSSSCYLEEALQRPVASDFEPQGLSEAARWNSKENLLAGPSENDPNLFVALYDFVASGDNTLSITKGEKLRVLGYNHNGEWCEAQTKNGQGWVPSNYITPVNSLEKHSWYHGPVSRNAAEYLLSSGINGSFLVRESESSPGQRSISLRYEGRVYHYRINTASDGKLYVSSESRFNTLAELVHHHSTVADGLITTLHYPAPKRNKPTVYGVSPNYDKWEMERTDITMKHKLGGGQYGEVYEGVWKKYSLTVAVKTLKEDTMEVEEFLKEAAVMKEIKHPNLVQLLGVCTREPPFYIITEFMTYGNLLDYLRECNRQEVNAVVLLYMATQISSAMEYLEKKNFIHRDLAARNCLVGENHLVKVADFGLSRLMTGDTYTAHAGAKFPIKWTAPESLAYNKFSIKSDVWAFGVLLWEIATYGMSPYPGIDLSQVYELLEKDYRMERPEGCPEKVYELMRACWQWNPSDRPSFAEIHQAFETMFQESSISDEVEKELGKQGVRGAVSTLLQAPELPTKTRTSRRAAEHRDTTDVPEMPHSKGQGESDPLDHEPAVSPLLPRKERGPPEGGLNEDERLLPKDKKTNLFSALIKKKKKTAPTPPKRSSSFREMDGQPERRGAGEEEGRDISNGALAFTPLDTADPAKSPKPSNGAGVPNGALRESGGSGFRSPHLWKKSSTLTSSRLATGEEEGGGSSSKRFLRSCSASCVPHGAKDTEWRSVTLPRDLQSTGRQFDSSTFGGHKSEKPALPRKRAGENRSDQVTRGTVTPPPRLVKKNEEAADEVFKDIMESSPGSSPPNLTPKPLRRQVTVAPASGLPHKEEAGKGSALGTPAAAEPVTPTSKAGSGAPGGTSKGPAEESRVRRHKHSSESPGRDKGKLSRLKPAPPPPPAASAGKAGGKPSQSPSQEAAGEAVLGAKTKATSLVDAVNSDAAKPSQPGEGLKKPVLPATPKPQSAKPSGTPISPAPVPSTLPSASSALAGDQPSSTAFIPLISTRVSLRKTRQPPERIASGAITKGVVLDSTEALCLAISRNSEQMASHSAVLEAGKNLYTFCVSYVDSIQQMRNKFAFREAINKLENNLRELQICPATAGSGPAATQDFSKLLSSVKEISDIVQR
Target sequence (Q13671 whole entry, looked up): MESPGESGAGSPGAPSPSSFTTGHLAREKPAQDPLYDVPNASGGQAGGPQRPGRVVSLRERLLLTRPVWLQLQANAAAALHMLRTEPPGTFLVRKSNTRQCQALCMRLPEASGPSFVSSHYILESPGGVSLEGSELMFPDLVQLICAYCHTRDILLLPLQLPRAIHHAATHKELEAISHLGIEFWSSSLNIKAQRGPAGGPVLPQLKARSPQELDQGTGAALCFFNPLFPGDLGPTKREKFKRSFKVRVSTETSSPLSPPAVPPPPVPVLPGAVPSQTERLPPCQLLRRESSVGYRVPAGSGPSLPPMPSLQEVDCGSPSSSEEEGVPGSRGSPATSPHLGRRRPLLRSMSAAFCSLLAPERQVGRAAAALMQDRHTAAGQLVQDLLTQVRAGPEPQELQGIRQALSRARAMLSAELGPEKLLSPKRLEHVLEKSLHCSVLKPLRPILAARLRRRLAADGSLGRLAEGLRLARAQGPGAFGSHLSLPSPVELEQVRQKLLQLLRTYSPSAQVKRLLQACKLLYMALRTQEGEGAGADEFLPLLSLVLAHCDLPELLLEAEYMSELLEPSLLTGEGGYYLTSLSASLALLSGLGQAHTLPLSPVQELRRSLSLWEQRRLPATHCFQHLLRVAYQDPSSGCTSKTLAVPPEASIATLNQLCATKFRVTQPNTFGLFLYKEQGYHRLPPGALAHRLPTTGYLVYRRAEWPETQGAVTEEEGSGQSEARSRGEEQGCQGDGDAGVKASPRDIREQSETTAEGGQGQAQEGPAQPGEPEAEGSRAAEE
PfM18AAP inh: PfM18AAP enzyme inhibition; recombinant PfM18AAP, H-Glu-NHMec fluorogenic cleavage; inhibition, % at 7.35 µM; 290,000 tested, 1.2% active; AID 1822;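 active = inhibition above the campaign mean inhibition over all tested compounds plus 3 SD, cut at about 28% in these data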;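 also: 0% = plate median of test compound wells and 100% = 2 mM ZnCl2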
Fh CTSL1 inh: cathepsin L1 inhibition, PFM18AAP counter-screen; recombinant F. hepatica cathepsin L1, Z-Leu-Arg-MCA fluorescence; inhibition, % at 5.96 µM; 300,000 tested, 0.49% active;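 active = inhibition above the mean of all tested compounds plus 3 SD, set per screening campaign, cut at about 17% in these data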;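 also: 0% = plate median of test compound wells and 100% = 1 µM Z-Phe-Ala-diazomethylketone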
Calb FLC: affects C. albicans growth with fluconazole; 300,000 tested, 0.57% active; growth inhibition, % (no concentration beside the values); AID 1979; C. albicans CaCi-2 (fluconazole-resistant clinical isolate) + fluconazole, Alamar Blue growth, 48 h;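 active = growth inhibition above about 58% in most replicates, limit read from the data, passing the limit was not always enough; inconclusive = exactly half the replicates above a set limit; inactive = most replicates below a set limit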;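 also: all wells also contain fluconazole at 8 µg/ml as a sub-toxic cotreatment; 0% = median of DMSO wells and 100% = median of geldanamycin control wells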
Starred values were filed as active, the others as inactive; u = inconclusive; x = no result given.

SMILES	Rin1-Abl PPI inh	PfM18AAP inh	Fh CTSL1 inh	Calb FLC
c1ccc2c(CCNc3ncnc4nc[nH]c34)cccc2c1	-1	0	3	-3
Cc1cc(=O)[nH]c(N/N=C/c2cccs2)n1	3	11	0	-2
COc1ccc(C(=O)N/C(=C\c2cn(S(=O)(=O)N(C)C)c3ccccc23)C(=O)N2CCCC2)cc1	-5	x	x	x
CCNCc1ccc(OCc2ccccc2F)c(OC)c1	1	-15	0	-31
COc1ccc(C(=O)NC(=S)NNC(=O)c2ccccc2C)cc1	-4	x	3	101*
CC1(C(=O)Nc2cnc3ccccc3c2)CCN1Cc1cc2ccccc2o1 (centres undefined)	-2	x	x	x
Cc1cccc(OCc2n(CC(=O)OC3CC(C)CCC3C(C)C)c3ccccc3[n+]2C)c1 (centres undefined)	2	4	-3	102*
N#Cc1c(NC(=O)CCC(=O)O)sc2c1CCCC2	-1	4	-2	11
CN(C)c1ccc(NC(=O)C2C3C=CC(C3)C2C(=O)O)cc1 (centres undefined)	7	55*	x	92*
O=C1NN(c2ccc(Cl)c(Cl)c2)C(=O)/C1=C/c1ccc(-c2ccccc2C(=O)O)o1	-1	1	x	81*
CC1(C)CC(=O)C=C(NNC(=O)OC(C)(C)C)C1	2	-2	3	-9
CCOC(=O)COn1c(=O)c(-c2ccc(C)cc2)[n+]([O-])c2ccccc21	4	5	20*	-5
C=CCc1cccc(/C=N/NC(=O)CNc2cccc3ccccc23)c1O	-1	12	-2	92*
O=C(N[C@@H](Cc1ccccc1)C(=O)O)c1ccc(C(F)(F)F)cc1	3	-13	1	-1
NC(=S)N/N=C/c1ccc(-c2cc(Cl)ccc2Cl)o1	3	-15	16	93*
CC1CCCC2(C1)NC(=S)N(c1ccccc1)N2 (centres undefined)	4	6	-2	u
CC(=O)NC(c1ccco1)c1cc(F)c2cccnc2c1O (centres undefined)	11	x	x	x
Cc1ccc(NC2=C/C(=N/S(=O)(=O)c3cccs3)c3ccccc3C2=O)cc1C	-4	-5	19*	0
CC(=O)Nc1ccc(S(=O)(=O)Nc2cc(S(=O)(=O)N3CCCCC3)ccc2O)cc1	1	x	x	x
COc1ccc(S(=O)(=O)Nc2cc(C(C)C)c(O)cc2C)cc1	5	-34	-4	5
O[C@@H]([C@H](O)[C@H](O)CBr)[C@H](O)CBr	3	x	26*	x
Cc1c(NC(=O)COc2cccc(Cl)c2Cl)c(=O)n(-c2ccccc2)n1C	2	x	23*	5
Brc1ccc(/C=C/C=N/Nc2nc3ccccc3s2)cc1	-4	1	7	99*
CC1(C)C=C2C(=NN(c3ccccc3)C(N)=C2C#N)CO1	-3	11	109*	2
NC(=S)N=Nc1c(O)[nH]c2ccc(F)cc12	-6	4	4	15
SMILES	Rin1-Abl PPI inh	PfM18AAP inh	Fh CTSL1 inh	Calb FLC
NC(Cc1ccccc1)c1csc(Nc2ccc(C(=O)c3ccccc3)cc2)n1 (centres undefined)	-9	x	x	x
Cc1cc(C)n(-c2nc(SCCN(C)C)c3c4c(sc3n2)CCCC4)n1	1	1	2	79*
COc1ccc(CCNC(=O)CSc2nc(-c3ccco3)cc(C(F)(F)F)n2)cc1OC	-2	-7	1	-6
Cc1ccc2[nH]c3c(c2c1)CN(C(C)C)CC3	1	13	6	-2
O=C(Nc1ccccc1NC(=O)c1csnn1)c1csnn1	2	73*	28*	16
COc1cc(NC(=O)CSc2nc3[nH]ncc3c(=O)n2-c2ccccc2)cc(OC)c1OC	1	x	x	x
C[C@H]1CN([C@@H](C)CO)C(=O)c2cc(-c3cccc(C(=O)N(C)C)c3)cnc2O[C@H]1CN(C)C(=O)Cc1ccccn1	0	x	x	x
O=C(COC(=O)CNC(=O)c1ccc(Cl)cc1Cl)Nc1ccc(N2CCOCC2)cc1	-1	9	17*	1
CN(C(=O)COC(=O)COc1ccccc1Cc1ccccc1)c1ccccc1	2	x	18*	-8
O=C(CSCc1cccc(CSCC(=O)Nc2ccccc2)n1)Nc1ccccc1	-3	-1	1	111*
CCOC(=O)C1C(c2ccc(O)c(O)c2)NC(=S)NC1(O)C(F)(F)F (centres undefined)	2	65*	0	-3
c1ccc(CC2CCN(C3=Nc4cccc5cccc3c45)CC2)cc1	-8	2	3	86*
Cc1ccc(/C=N/Nc2ccc(C(=O)O)cc2)o1	5	5	2	-14
CC1(C)Cc2c(c(N3CCOCC3)nc3sc4c(NCCN)ncnc4c23)CO1	1	x	x	x
O=C(Nc1ccc(F)c([N+](=O)[O-])c1)c1ccc2c(c1)C(=O)OC2=O	x	-2	x	x
CCC(=O)Nc1ccc(NC(=O)CSc2nnnn2-c2ccc3c(c2)OCCO3)cc1	4	-2	1	-6
O=C(/C=C/c1cc(Br)ccc1O)c1ccco1	-1	13	-6	93*
COc1ccc(CCN(Cc2cc3cccc(C)c3[nH]c2=O)C(=O)NC2CCCCC2)cc1OC	-3	7	-19	10
O=C(N/N=C\C=C\c1ccc([N+](=O)[O-])o1)c1cccs1	-3	15	x	91*
Cc1cccc(OCC(=O)Oc2ccc(Cl)cc2)c1	-2	x	-5	-6
CC(=O)c1sc(C(=O)O)c(-c2ccco2)c1-c1ccco1	0	30*	0	10
CN1C(=O)/C(=C\C(=O)c2cccs2)c2ccccc21	1	21	x	97*
COc1cc(C(=O)O/N=C2\C=CC(=O)C=C2C)cc(OC)c1OC	-2	4	2	x
COc1ccc(/C=N/NC(=O)c2ccc3nc[nH]c3c2)cc1OC	-1	-5	0	1
N=C1/C(=C/c2coc3ccccc3c2=O)C(=O)N=C2SC(c3ccco3)=NN12	-2	29*	4	2
SMILES	Rin1-Abl PPI inh	PfM18AAP inh	Fh CTSL1 inh	Calb FLC
CCc1oc(C(=O)O)cc1CN(CC)CC	5	-6	-1	0
O=C1C(=O)N(CCCN2CCOCC2)C(c2ccc([N+](=O)[O-])cc2)/C1=C(/O)c1ccc2c(c1)OCO2 (centres undefined)	0	31*	0	-3
CCN(CC)CCNc1ncnc2c1sc1nc(N3CCOCC3)c3c(c12)CC(C)(C)SC3	18*	-2	0	12
CCCC(=O)NC(c1ccc(Cl)cc1)c1ccc2cccnc2c1O (centres undefined)	5	1	1	108*
O=C(Cc1ccccc1)N/N=C/c1ccccc1Cl	-3	7	2	116*
Cc1[nH]c(=S)[nH]c(=O)c1Cc1ccccc1	2	31*	6	-7
CCc1ccc(/C=C/C(=O)c2cc(Br)ccc(=O)c2O)cc1	5	60*	-5	94*

Source: PubChem BioAssay
